Source: PubChem BioAssay (National Center for Advancing Translational Sciences (NCATS))
In the library only some 12% were active in any assay of this set; here they are far more common.
AMA1-RON2 inh: qHTS for Inhibitors of AMA1-RON; Towards Development of Antimalarial Drug Lead: Primary Screen; Plasmodium falciparum AMA1 (3D7) - RON2 peptide interaction; AlphaScreen AMA1-biotinylated RON2 peptide binding; Potency, µM (highest dose often 58.2 µM), for the others: at the highest dose activity change, negative = inhibition, most hits filed as inhibitors; 0.2% of 360,000 active;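 also: 0% = vehicle wells and -100% = peptide control; nearly all actives have a fitted effect of over 45% in size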
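AMA1 (3D7) with his tag at 25 nM final met compounds first, then biotinylated RON2 peptide at 25 nM; detection used donor plus acceptor beads, 10 µg/mL apiece, read by AlphaScreen after 30 min at room temperature.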
Pf growth 96h: Primary qHTS for delayed death inhibitors of the malarial parasite plastid, 96 hour incubation; P. falciparum luciferase reporter growth, 96 h; Potency, µM (top dose mostly 28.7 µM), inactives show at the highest dose activity change, negative = inhibition, actives largely listed as inhibitors; 6.9% of 320,000 active; AID 504834, 2011; also: % is scaled to controls: 0 for no effect and ±100 for the full control effect
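P. falciparum expressing integrated firefly luciferase grown in erythrocytes (2% hematocrit, 0.05% parasitemia final) with compounds for 96 hours at 37 C, 5% CO2. Growth inhibition read as loss of luminescence after adding luciferase detection reagent.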
NS1 function inh: qHTS Assay for Inhibitors of Influenza NS1 Protein Function | Potency, µM (top dose mostly 46.1 µM), inactives show at the top dose activity, positive = more growth | 0.4% of 270,000 active; calls by dose curve; also: actives are rising curves; nearly all actives have a fitted effect of over 50% in size
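In this qHTS, NS1 from influenza A is expressed in budding yeast, where it slows growth. Cells are switched from glucose to 2% galactose medium (pH 6.0, -URA), treated with compound, and growth recovery is read at OD600.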
SARS PLpro yeast: qHTS of Yeast-based Assay for SARS-CoV PLP. S. cerevisiae expressing SARS-CoV PLpro, growth rescue. Potency, µM (top dose mostly 32.9 µM), inactives show at the top dose activity, positive = growth rescue, usual class: activators. 0.19% of 330,000 active. AID 485353, 2010; calls by dose curve; also: 0% is about no effect; nearly all actives have a fitted effect of over 55% in size
Pf growth 48h: Primary qHTS for delayed death inhibitors of the malarial parasite plastid, 48 hour incubation. Potency, µM (highest dose often 28.7 µM), for inactives: at the top dose activity change, negative = inhibition, most hits filed as inhibitors. P. falciparum luciferase growth in erythrocytes, 48 h. 5.9% of 310,000 active. AID 504832, 2011; also: % is scaled to controls: 0 for no effect and ±100 for the full control effect
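In quantitative HTS format, infected erythrocytes bearing luciferase-reporter parasites were treated for a single generation at 37 C. Luminescence after adding detection reagent served as the growth measure.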
HCV inhibitor: qHTS Assay for Inhibitors of Hepatitis C Virus (HCV). Huh7.5.1 HCVcc-Cre infection, luciferase reporter, 44 h. Potency, µM (top dose mostly 41.8 µM), without a hit: top-dose activity change, negative = inhibition, actives largely listed as inhibitors. 3.4% of 340,000 active; also: % is scaled to controls: 0 for no effect and ±100 for the full control effect
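HCVcc-Cre virus at an moi near 0.5 was added right after compound to cells cultured 4 h from seeding (1,000 cells/well). Luciferase activity was determined 44 h later, 15 min after substrate addition at RT.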
Numbers without * were called inactive; [ ] = another dose, or the depositor's remark. Unless noted, calls follow the shape of the dose curve; as a rule, active = well fitted curve in the direction sought with a large enough effect; inconclusive = small, poorly fitted or top-dose-only effect, or another doubt; inactive = no such curve, though single readings can be large; an effect the other way counts as inactive or inconclusive. Potency is read from the fitted curve at half-maximal effect.

Results for CN(C)S(=O)(=O)c1ccc(NC(=O)CN2C(=O)NC(Cc3ccccc3)C2=O)cc1 (stereo unspecified) ?
AMA1-RON2 inh: -2.3%; Pf growth 96h: -15.3%; SARS PLpro yeast: -2.6%; Pf growth 48h: inconclusive; HCV inhibitor: -4.8%

How did O=C(Nc1cccc(Cl)c1)c1ccc(NCCCN2CCOCC2)c([N+](=O)[O-])c1 do in these assays?
AMA1-RON2 inh: -0.9%; Pf growth 96h: 134.4%; NS1 function inh: 0.1%; SARS PLpro yeast: 5.3%; Pf growth 48h: inconclusive; HCV inhibitor: 10µM*

What do the screens show for `Cc1c(O)c(CN2CCCC2)cc2c1oc(=O)c1ccccc12`?
AMA1-RON2 inh: 5.0%; Pf growth 96h: 6.4%; NS1 function inh: -20.4%; SARS PLpro yeast: 0.5%; Pf growth 48h: 1.47µM*; HCV inhibitor: inconclusive

How did Cc1noc(C)c1COC(=O)C(c1ccccc1)c1ccccc1 do in these assays?
AMA1-RON2 inh: 16.0%; Pf growth 96h: -20.8%; SARS PLpro yeast: -6.3%; Pf growth 48h: 1.3%; HCV inhibitor: 22.6%

Results for Cc1cc(C)c2c(=O)n3c(nc2c1)C(Cc1ccc(O)cc1)NC(=O)c1cc2ccccc2cc1-3 (stereo unspecified) ?
AMA1-RON2 inh: -0.7%

How did CC1CCC(C(C)C)C(OC(=O)Cn2c(COc3ccccc3)[n+](C)c3ccccc32)C1 (stereo unspecified) do in these assays?
AMA1-RON2 inh: -2.6%; Pf growth 96h: 2.33µM*; NS1 function inh: 2.5%; SARS PLpro yeast: -7.5%; Pf growth 48h: 1.65µM*; HCV inhibitor: 12.6µM*

Results for OCC1(Cc2ccccc2Cl)CCN(C/C=C/c2ccccc2)CC1 ?
AMA1-RON2 inh: -3.3%; Pf growth 96h: 3.3%; NS1 function inh: -0.5%; SARS PLpro yeast: 1.6%; Pf growth 48h: 11.7µM*; HCV inhibitor: inconclusive

What do the screens show for `Cc1cccc(-c2ncc(CN3CCCC(CO)(Cc4ccccc4C)C3)cn2)c1` (stereo unspecified)?
AMA1-RON2 inh: 0.0%; Pf growth 96h: inconclusive; NS1 function inh: 1.0%; SARS PLpro yeast: -1.6%; Pf growth 48h: inconclusive; HCV inhibitor: inconclusive

How did CCC(C(=O)OC)n1cnc2scc(-c3ccc(C)c(C)c3)c2c1=O (stereo unspecified) do in these assays?
AMA1-RON2 inh: -24.4%; Pf growth 96h: 0.0%; NS1 function inh: -129.3%; SARS PLpro yeast: -22.6%; Pf growth 48h: 13.1µM*; HCV inhibitor: inconclusive

How did Cn1c(CNC(=O)CNC(=O)Cc2ccc(F)cc2)cc(=O)n(C)c1=O do in these assays?
AMA1-RON2 inh: -6.9%; Pf growth 96h: 26.6%; NS1 function inh: 1.4%; SARS PLpro yeast: 6.2%; Pf growth 48h: 9.2%; HCV inhibitor: 13.6%

What do the screens show for `CC(=O)c1ccc(N(C(=O)Cn2nnc(-c3ccccc3)n2)C(C(=O)NC2CCCCC2)c2ccccn2)cc1` (stereo unspecified)?
AMA1-RON2 inh: 7.3%[2.32 µM]; Pf growth 96h: 9.28µM*; NS1 function inh: 2.2%; SARS PLpro yeast: -11.2%; Pf growth 48h: -19.5%; HCV inhibitor: -10.0%

Results for O=C(Nc1ccc(N2C(=O)C3C4C=CC(C4)C3C2=O)cc1Cl)c1cccs1 (stereo unspecified) ?
AMA1-RON2 inh: -4.1%; Pf growth 96h: inconclusive; SARS PLpro yeast: 0.6%; Pf growth 48h: 1.9%; HCV inhibitor: 13.0%

What do the screens show for `COc1ccc(N2CCN(C(=O)C3CCN(C(=O)c4cccc(Cl)c4)CC3)CC2)cc1`?
AMA1-RON2 inh: -5.2%; Pf growth 96h: 7.4%; NS1 function inh: -8.7%; SARS PLpro yeast: -0.2%; Pf growth 48h: -21.6%; HCV inhibitor: inconclusive

Results for CCCCC(C(=O)NC1CCCC1)N(Cc1ccco1)C(=O)Cn1nnc(-c2ccc(F)cc2)n1 (stereo unspecified) ?
AMA1-RON2 inh: -7.9%; Pf growth 96h: 11.7µM*; NS1 function inh: -22.5%; SARS PLpro yeast: 1.1%; HCV inhibitor: -4.3%

How did COc1ccc(OC(C)C(=O)Nc2cccc(F)c2)cc1 (stereo unspecified) do in these assays?
AMA1-RON2 inh: 10.1%; Pf growth 96h: 1.04µM*; NS1 function inh: 0.3%; SARS PLpro yeast: 0.2%; Pf growth 48h: -5.0%; HCV inhibitor: -22.0%

What do the screens show for `Cc1ccccc1Oc1cc(NC(=O)Cn2cnc([N+](=O)[O-])c2)cc([N+](=O)[O-])c1`?
AMA1-RON2 inh: -7.9%; Pf growth 96h: inconclusive; SARS PLpro yeast: 0.6%; Pf growth 48h: 10.4µM*; HCV inhibitor: inconclusive

Results for O=C(CN1C(=O)c2ccccc2S1(=O)=O)NCCSCc1c(F)cccc1Cl ?
AMA1-RON2 inh: -7.3%; Pf growth 96h: 29.0%; NS1 function inh: -5.2%; SARS PLpro yeast: -6.2%; Pf growth 48h: 10.9%; HCV inhibitor: 14.6%

Results for CCCN(CCC)CCCNC(=O)c1cc2c(=O)n(CC)c3ccccc3c2s1 ?
AMA1-RON2 inh: 19.9%; Pf growth 96h: inconclusive; NS1 function inh: -0.1%; SARS PLpro yeast: -2.0%; Pf growth 48h: -18.2%[0.00184 µM]; HCV inhibitor: 7.94µM*

How did COc1ccc(NC(=O)CN(Cc2ccco2)Cc2ccco2)cc1S(=O)(=O)N1CCCCC1 do in these assays?
AMA1-RON2 inh: -1.6%; Pf growth 96h: -89.0%; SARS PLpro yeast: 4.2%; Pf growth 48h: inconclusive; HCV inhibitor: inconclusive

What do the screens show for `O=C(N1CCCC1)C12CCC3CC(CC(C3)C1)C2`?
AMA1-RON2 inh: -15.2%; Pf growth 96h: 9.28µM*; NS1 function inh: -10.5%; SARS PLpro yeast: -4.4%; HCV inhibitor: 2.2%

Results for O=C(OCc1cn([C@@H]2CN(C(=O)C3CCCCC3)[C@@H](c3ccc(Cl)cc3)C[C@H]2O)nn1)c1ccccc1 ?
AMA1-RON2 inh: 2.8%

How did COc1cc(C(=O)NCC(=O)Nc2c(C)cccc2C)ccc1OCC(=O)N1CCOCC1 do in these assays?
AMA1-RON2 inh: 8.4%; SARS PLpro yeast: 1.4%; HCV inhibitor: -4.6%

What do the screens show for `COc1ccc(NC(=O)COC(=O)[C@@H](NC(=O)c2c(F)cccc2F)C(C)C)cc1`?
AMA1-RON2 inh: -9.2%; Pf growth 96h: 6.9%; NS1 function inh: 11.1%; SARS PLpro yeast: -2.4%; Pf growth 48h: 20.5%; HCV inhibitor: -1.8%

Results for CCOC(=O)C1=C(C)N=c2s/c(=C/c3ccc(OCC(=O)O)cc3)c(=O)n2C1c1ccc(SC)cc1 (stereo unspecified) ?
Pf growth 96h: inconclusive; NS1 function inh: inconclusive; SARS PLpro yeast: 3.6%; Pf growth 48h: 5.22µM*

How did COc1ccc(-c2cc3ccccc3n2CC(O)Cn2nc(C)cc2C)cc1 (stereo unspecified) do in these assays?
AMA1-RON2 inh: 4.1%; Pf growth 96h: 0.2%; NS1 function inh: -40.7%; SARS PLpro yeast: -12.1%; Pf growth 48h: 2.33µM*; HCV inhibitor: inconclusive

What do the screens show for `CCC(C)NC(=O)c1ccccc1NC(=O)/C(=C/c1ccc(OC)cc1)c1ccccc1` (stereo unspecified)?
AMA1-RON2 inh: 6.6%; Pf growth 96h: 11.7µM*; NS1 function inh: 8.8%; SARS PLpro yeast: -13.5%; Pf growth 48h: inconclusive; HCV inhibitor: 20.2%
